Compound activity (PubChem BioAssay)
DT40 TDP1 CPT: DT40-hTDP1 cell growth loss with CPT; chicken DT40 Tdp1-/-;hTDP1 cells + 20 nM CPT, ATP luminescence, 48 h; Potency, µM (doses to about 46.2 µM), for the others: at the top dose activity change, negative = growth inhibition, most hits filed as inhibitors; 420,000 compounds, 12% hits; further: potency means the concentration at half of the fitted maximal effect; nearly all actives have a fitted effect of over 55% in size
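Chicken DT40 Tdp1-/- cells complemented with human TDP1, 400 cells/well, exposed to compounds plus 20 nM camptothecin for at least 48 h at 37 C; viability read as ATP content by CellTiter-Glo luminescence.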
TDP1 cell noCPT: qHTS for Inhibitors of human tyrosyl-DNA phosphodiesterase 1 (TDP1): qHTS in cells in absence of CPT; DT40 Tdp1-/- hTDP1 cells, no CPT, ATP luminescence, 48 h; AID 686978, 2013; Potency, µM (doses to about 46.2 µM), without a hit: at the highest dose activity change, negative = growth inhibition, hits mostly inhibitors; 420,000 compounds, 15% hits; further: potency means the concentration at half of the fitted maximal effect; nearly all actives have a fitted effect of over 55% in size
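Camptothecin absent (DMSO only). Human TDP1-complemented DT40 knockout cells, 400 cells/well, 37 °C for minimum 48 hr; ATP measured via CellTiter-Glo, 30 min dark incubation, luminescence.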
TDP1 inh: inhibitors of human tyrosyl-DNA phosphodiesterase TDP1; Q9NUW8; recombinant TDP1, AlphaScreen DNA substrate cleavage; Potency, µM (top dose mostly 130 µM), for inactives: at the top dose activity change, negative = inhibition, actives largely listed as inhibitors; 350,000 compounds, 0.28% hits; AID 485290; further: potency means the concentration at half of the fitted maximal effect; nearly all actives have a fitted effect of over 40% in size
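Recombinant human Tdp1 (E. coli-expressed, 1 nM final) preincubated with compounds 15 min at room temperature, then 5'-biotin/3'-phosphotyrosine-FITC DNA substrate (15 nM final) added for 5 min. AlphaScreen beads (10 ug/ml final) added 10 min; cleavage lowers signal.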
Six1-Eya2 inh: Six1/Eya2 interaction inhibition; Q15475+O00167; AlphaScreen GST-Six1/His-Eya2 binding, biochemical; hits give low values; activity change, % (no concentration beside the values); 360,000 compounds, 0.56% hits; AID 651725; in the data active means activity change below about -65%; inconclusive means mostly about -30% to -63%
Target sequence (O00167 whole entry, looked up): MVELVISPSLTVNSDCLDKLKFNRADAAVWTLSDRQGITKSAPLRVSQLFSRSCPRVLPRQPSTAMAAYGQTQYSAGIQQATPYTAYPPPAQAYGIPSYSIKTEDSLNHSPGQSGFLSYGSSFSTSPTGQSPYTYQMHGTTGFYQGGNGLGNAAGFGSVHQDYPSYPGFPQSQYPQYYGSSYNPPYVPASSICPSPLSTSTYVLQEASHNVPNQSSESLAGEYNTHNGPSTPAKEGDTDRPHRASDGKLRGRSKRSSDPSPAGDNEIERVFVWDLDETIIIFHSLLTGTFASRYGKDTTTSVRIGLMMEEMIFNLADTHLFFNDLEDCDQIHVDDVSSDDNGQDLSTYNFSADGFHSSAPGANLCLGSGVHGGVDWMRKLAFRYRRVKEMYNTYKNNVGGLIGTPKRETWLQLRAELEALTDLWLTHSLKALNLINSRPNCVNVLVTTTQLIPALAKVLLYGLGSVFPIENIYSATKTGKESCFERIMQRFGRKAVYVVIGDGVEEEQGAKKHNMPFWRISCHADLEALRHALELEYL
Target sequence (Q15475 whole entry, looked up): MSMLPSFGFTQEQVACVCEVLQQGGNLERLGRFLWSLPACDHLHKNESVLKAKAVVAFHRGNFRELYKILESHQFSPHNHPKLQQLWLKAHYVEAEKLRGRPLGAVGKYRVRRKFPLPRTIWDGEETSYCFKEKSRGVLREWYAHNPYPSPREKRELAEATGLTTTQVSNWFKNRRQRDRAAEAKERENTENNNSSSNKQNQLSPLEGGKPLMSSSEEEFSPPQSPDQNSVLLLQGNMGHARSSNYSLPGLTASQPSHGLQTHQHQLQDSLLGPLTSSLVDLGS
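AlphaScreen luminescence read after one hour at 37 °C in darkness. Pin-transferred compounds met GST-Six1 and His-Eya2 protein (5X stock 250 nM/500 nM) plus glutathione donor and Ni-chelate acceptor beads (5X, 50 ug/mL).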
IL1B secr inh: inflammasome signaling inhibition, IL-1 beta readout; THP-1 LPS/ATP IL-1B secretion, AlphaLISA, 16 h; hits give low values; activity change, % at 57.5 µM; 360,000 compounds, 4.7% hits; AID 743279; in the data active means activity change below about -50%; inconclusive means mostly about -30% to -49%
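Secreted IL-1B measured by AlphaLISA bead assay after 16 h compound exposure of THP-1 cells; compounds (final up to 57.5 uM) added 1 h before LPS (250 ng/mL) and ATP (1.25 mM) stimulation; lower signal means less secretion.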
CtBP-E1A blk: blocks the CtBP interaction with E1A; AID 651724; activity change, % (no concentration beside the values); 340,000 compounds, 0.49% hits; AlphaScreen GST-E1A/His-CtBP binding, 1536-well; hits give low values; in the data active means activity change below about -65%; inconclusive means mostly about -30% to -63%
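AlphaScreen with 125 nM GST-E1A and 125 nM His-CtBP (5X stocks) in Tris pH 8.0, 300 mM NaCl, BSA, Tween 20, TCEP. Compounds preincubated 2 h at 37 deg C, then glutathione donor/nickel acceptor beads added for 1 h at 37 deg C in dark.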
The depositor's hits bear a star; ? = inconclusive; . = no result shown; [ ] = dose if it differs, or a comment. This is a sample that favours compounds with a hit; in the whole collection about 18% have one here. Unless noted, the call rests on the fitted dose curve; in most records, active means well fitted curve in the direction sought with a large enough effect; inconclusive means small, poorly fitted or top-dose-only effect, or another doubt; inactive means no such curve, though single readings can be large; an effect the other way counts as inactive or inconclusive. On the % scale 0 is the no-effect control and ±100 the full control effect.

SMILES	DT40 TDP1 CPT	TDP1 cell noCPT	TDP1 inh	Six1-Eya2 inh	IL1B secr inh	CtBP-E1A blk
CCC(C)NC(=O)CCCN1C(=O)CCn2nc(-c3cccn3C)cc21 (configuration not stated)	-11%	0%	5%	.	.	.
COc1ccc(NS(=O)(=O)c2cccc(N/C(=N\S(=O)(=O)c3ccccc3)c3ccc(F)cc3)c2)cc1	21µM*	?	3%	1	-6	0
O=C(NN=Cc1ccc2c(c1)CCC2)c1ccccc1[N+](=O)[O-]	23µM*	18µM*	.	-13	3	3
O=C1c2oc3ccccc3c(=O)c2C(c2cccc(O)c2)N1Cc1ccc(F)cc1 (configuration not stated)	?	21µM*	6%	.	.	.
CCOC(=O)CN(Cc1cc(OC)cc(N(C)C)c1OC)C(=O)C1CC(CO[Si](C)(C)C(C)(C)C)=CN1C(=O)OC(C)(C)C (configuration not stated)	.	.	10%	.	.	.
COc1ccc(Nc2nc(-c3ccc4c(c3)NC(=O)CO4)cs2)cc1	?	?	3%	-13	-13	-7
CNC(=O)c1snnc1-c1ccccc1	-82%	-3%	1%	13	-5	3
COc1cc(OC)cc(-c2nnc(Nc3nc4c(F)cccc4s3)o2)c1	21µM*	?	10%	-1	33	17
CCOc1ccc(N(CC)C(=O)c2cc3c(s2)-c2ccc(Cl)cc2SC3)cc1	12µM*	?	5%	.	.	.
O=C(c1ccc(S(=O)(=O)c2ccccc2)cc1)N1CCc2ccccc2C1	?	?	3%	-4	-15	0
COc1ccccc1Nc1c2c(nc3ccccc13)CCC2	18µM*	16µM*	.	1	5	6
COc1ccc(OCC(=O)NCc2ccc3c(c2)CCN3C(=O)c2ccccc2)cc1	15µM*	13µM*	4%	.	.	.
COc1ccc2c(Cl)c(C(=O)NN)sc2c1	-8%	-11%	6%	-2	?	14
COc1ccc(Cl)cc1NC(=O)CSC1=Nc2ccccc2C2=NC(CCC(=O)NCc3ccc(F)cc3)C(=O)N12 (configuration not stated)	23µM*	16µM*	2%	.	.	.
COc1ccccc1N1CCN(C(=O)CC2NC3CCCCC3NC2=O)CC1 (configuration not stated)	.	.	-2%	.	.	.
COc1ccc(NC(=O)Nc2ccc3nc([C@@H]4O[C@H](CO)[C@@H](O)[C@H](O)[C@H]4O)[nH]c3c2)cc1OC1CCCC1	3%	-3%	.	-11	15	-6
COc1cc2c(cc1OC)C(c1cc3ccccc3oc1=O)=NC(C)(C)C2	?	?	6%	6	?	8
CCOc1ccccc1-n1c(SCC(N)=O)nnc1-c1ccco1	-19%	12%	7%	-2	-4	-4
COc1ccc(NCc2ccc([N+](=O)[O-])s2)cc1	?	21µM*	12%	-4	-71*	-12
Cc1ccc(CCNC(=O)CCn2c(=O)c3cccn3c3ccc(F)cc32)cc1	?	18µM*	0%	-2	-18	-7
COc1cccc(NC(=O)CSc2nccn2-c2cccc(OC)c2)c1	?	?	5%	-13	-13	-13
Cn1cccc1C(=O)N1CCC2(CC1)CCN(c1cccc(-c3ccccc3)c1)CC2	16µM*	?	.	.	.	.
N#Cc1ccc(NC(=O)CNc2cc(S(=O)(=O)N3CCOCC3)ccc2NCC2CCCO2)cc1 (configuration not stated)	?	-21%	6%	4	3	2
O=S1(=O)CCC(NC2CCCC2)C1 (configuration not stated)	11%	6%	.	7	13	4
O=C1C(Cl)=C(NCCN2CCCCC2)C(=O)c2ccccc21	4.1µM*	?	2%	?	-101*	-28
SMILES	DT40 TDP1 CPT	TDP1 cell noCPT	TDP1 inh	Six1-Eya2 inh	IL1B secr inh	CtBP-E1A blk
CCOC(=O)[C@@H]1[C@H]2COc3cc(OC)ccc3[C@H]2N2C(=O)N(c3ccc(Cl)cc3)C(=O)[C@]12C	?	?	1%	1	-21	-6
CCOc1cc(C=O)ccc1OCC(=O)NC(C)(C)C	1%	7%	3%	5	20	6
CCC1CCCCN1S(=O)(=O)c1ccccc1[N+](=O)[O-] (configuration not stated)	21µM*	23µM*	1%	1	2	0
Cc1ccc(NC(=O)c2cccc(S(=O)(=O)N(C)c3ccccc3)c2)cc1S(=O)(=O)N1CCOCC1	23µM*	23µM*	4%	-6	0	4
Cc1cc(C)n(CC(=O)NCc2ccccc2)c(=O)c1C#N	-5%	-11%	.	3	-10	.
CNC(=O)c1ccc(-c2sc3nc(N4CCOCC4)c4c(c3c2N)CCCC4)o1	21µM*	15µM*	11%	-9	5	-23
O=C(NCCc1ccccc1)c1ccc(CSc2nc3ccncc3n2Cc2ccc(F)cc2)cc1	?	16µM*	0%	.	.	.
Nc1nc(NCC2CCCO2)nc(Nc2ccc(Cl)cc2)c1[N+](=O)[O-] (configuration not stated)	-2%	-23%	-3%	-2	.	-4
Cc1ccc(/C=N/N2CCN(Cc3ccccc3)CC2)cc1	0%	?	3%	-25	-5	?
COc1ccc(CNC(=O)CCc2c(C)c3cc4c(C)c(C)oc4cc3oc2=O)cc1	?	?	-2%	.	.	.
O=[N+]([O-])c1cccc(S(=O)(=O)Nc2ccc(S(=O)(=O)N3CCCC3)cc2)c1	-27%	-20%	.	-1	21	-1
CCCn1c(SCC(=O)NC(C)C23CC4CC(CC(C4)C2)C3)n[nH]c1=O (configuration not stated)	-21%	?	-7%	-2	19	9
